Our source for the inhibition values is PubChem BioAssay AID1626 (SRMLSC, 2009).

Out of some 220,000 compounds screened, about 2,000 (0.91%) were called active. Roughly 2% stayed inconclusive and do not appear here. Not all results are given here. Potency and affinity values are given separately. Values without a mark were called inactive. Rule as the data show it: inconclusive = inhibition above about 80% without an active follow-up result; inactive = below that; test concentration not stated here.

The test in a line: M. tuberculosis H37Rv growth inhibitors, H37Rv strain (AID 1626).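 Also: bacteria incubated seven days before Alamar blue readout; 0% = bacteria only wells and 100% = bacteria with antibiotic wells.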 The following applies: active compounds read high, concentration not given here.
Usually inhibition stands for the drop in the measured response relative to a control, in per cent. As for `Cc1ccc(NC(=O)CSc2nnc(Cc3ccccc3)o2)cc1`, the inhibition is 22.6%. For `O=C(CSc1nnc(Cc2ccccc2)o1)Nc1ccccc1` the value was -4.88%; for `COCCN(C(=O)c1ccco1)C(C(=O)NC1CCCC1)c1cccs1` (stereo not drawn), 0.07%. Next, `CCOC(=O)c1snc(C(=O)NC2CCCCC2)c1N`: 5.5%; `CC(OC(=O)c1snc(C(=O)NC2CCCCC2)c1N)C(=O)NC1CCCCC1` (stereo not drawn): 2.49%. Take `CCOC(=O)c1sc(C)c(C(=O)NC2CCCCC2)c1N`: the inhibition is 4.33%.

`CC(OC(=O)c1snc(C(=O)NC2CCCCC2)c1N)C(=O)NC(C)(C)C` (stereo not drawn): the inhibition is 39%. Next, `COc1ccc(NC(=S)Nc2ccccc2F)c(OC)c1`: -4.54%; `COC(=O)c1ccccc1NC(=O)C1CCCN(S(=O)(=O)c2ccc(OC)cc2)C1` (stereo not drawn): 5.41%. Next, `O=C(/C=C/c1ccccc1Cl)NCc1cccs1`: 2.96%. For `O=C1CC(SCc2nc3ccccc3[nH]2)C(=O)N1c1ccc(F)c(Cl)c1` (stereo not drawn) the value was -2.51%; for `Cc1cccn2c(=O)c3cc(C(=O)NC(C)c4ccccc4)c(=N)n(CCCn4ccnc4)c3nc12` (stereo not drawn), 48.6%; for `C=CC(=O)NC1CC2CCC1(C)C2(C)C` (stereo not drawn), 6.5%.

`CC1(C)C2CCC1(C)C(Nc1ccccc1)C2` (stereo not drawn): the inhibition is 3.82%.

Regarding `Cc1onc(-c2c(F)cccc2Cl)c1C(=O)N1CCN(c2ncccn2)CC1`, the inhibition is 3.2%. For `COc1cc(CNn2c(C)n[nH]c2=S)cc(Br)c1OCc1ccc(F)cc1` the value was 6.01%. In the case of `CCOc1ccc(N=C(/C(C(=O)C(=O)N2CCOCC2)=C(/O)c2ccccc2)c2ccccc2)cc1`, the inhibition was 70.8%. For `CCOc1ccc(OCc2ccc(C(=O)N3CCOCC3)cc2)cc1` the value was -3.72%; for `O=C(c1ccccc1)c1cccs1`, 0.41%; for `Nc1ccc(C(=O)c2cccs2)cn1`, -5.69%. Next, `COc1ccc(-c2csc(NC(CO)c3nc4ccccc4n3CCCO)n2)cc1` (stereo not drawn): 1.28%; `Cc1cc(-c2csc(NC(=O)c3cc4ccccc4o3)n2)c(C)n1C`: -8.86%; `Cc1ccc(-c2csc(NC(=O)c3ccc(C)o3)n2)cc1`: 10.4%. On to `O=C(Nc1ccccn1)c1cc2ccccc2o1`, for which the inhibition is 9.27%. Next, `Cc1ccc(C(=O)Nc2nc(-c3cccnc3)cs2)o1`: 7.51%. `CCCCn1nnnc1SCC(=O)N1CCOCC1`: the inhibition is -13.6%. For `Cc1[nH]nc2c1C(c1cccs1)C(C#N)=C(N)O2` (stereo not drawn) the value was 8.65%. Next, `CC(O)[C@H]1CNC(=O)C(=O)N1CCC12CC3CC(CC(C3)C1)C2` (stereo partly drawn): -0.53%.
